{"source": "PubChem BioAssay (NCI)", "note": "This is part of a sample that, as a whole, favours compounds with a hit. Of some 83,000 tested, about 20% had one in any assay.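 Single-concentration screen, 48 h exposure, 96-well plates. Endpoint: percent growth. Below 10 = active.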 Values without a mark were called inactive."}
{"system": "SN12C renal", "assay": "NCI-60 one-dose screen, 48 h (100 = growth as untreated, 0 = no growth, -100 = all killed)", "details": "10 µM unless noted", "units": {"growth": "%"}}
{"compound": "COc1ccc(Sc2ccc3[nH]c(=O)nc(N)c3c2)cc1", "growth": 101}
{"compound": "CCN1C(=O)C2(Nc3ccccc3S2)c2cc(C)ccc21", "note": "(stereo not given)", "growth": 97.7}
{"compound": "CCOC(=O)c1cn2c3c(cc(F)cc3c1=O)C(CC)c1ccccc1C2", "note": "(stereo not given)", "growth": 96.3}
{"compound": "Cc1nn(CC(=O)O)c2c1C(=O)CC(C)(C)C2", "growth": 101}
{"compound": "O=C1/C(=C/c2ccc(Oc3ccccc3)cc2)N=C(c2ccccc2)N1CCc1cccs1", "growth": 91.3}
{"compound": "COc1cccc(C2C3=C(COC3=O)N(CCO)c3cc4c(cc32)OCO4)c1", "note": "(stereo not given)", "growth": 46.7}
{"compound": "COc1ccc2c(c1)c(=O)oc1c(C)c(OCC(C)=O)ccc12", "growth": 94}
{"compound": "CC1=C(C/C=C(\\C)CCC[C@H](C)CCC[C@H](C)CCCC(C)C)C(=O)c2ccccc2C1=O", "growth": 99.7}
{"compound": "O=S(=O)(OCCO)c1ccccc1", "growth": 96.2}
{"compound": "COc1ccc(-c2nc3sccn3c2/C=C/C(=O)c2cc(OC)c(OC)c(OC)c2)cc1OC", "growth": 40.3}
{"compound": "Cc1nc(NN)c([N+](=O)[O-])c(NN)n1", "growth": 103}
{"compound": "COc1cc(/C=C2\\C(=O)N(c3c(Cl)cccc3Cl)c3ccccc32)cc(OC)c1O", "growth": 50}
{"compound": "COc1cc(C2C3=C(COC3=O)N(CCO)c3cc4c(cc32)OCO4)cc(OC)c1O", "note": "(stereo not given)", "growth": 52.7}
{"compound": "COc1ccccc1CNCCCCCCCCCCCCN1C(=O)c2ccc3c4c(ccc(c24)C1=O)C(=O)N(CCCCCCCCCCCCNCc1ccccc1OC)C3=O", "growth": 74.1}
{"compound": "CCCCCCCCCCCCCCCC[N+]1(C)CCOCC1", "growth": 15.4}
